In PubChem BioAssay (NCATS):
Inconclusive results are not listed. Activity calls are given as the source filed them. The call rests on the fitted dose curve; in most records, active means well fitted cell-killing curve with a large enough effect; inconclusive means small, poorly fitted or top-dose-only effect; inactive means flat fitted curve, though single readings scatter.

Legend:
[1] = Cell Viability - LYMP2-017 (AID 972); settings: LYMP2-017 lymphoblastoid cell viability;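 further: cells exposed to compound for 24 hours at 37 °C; nearly all actives have a fitted effect of over 55% in size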
Summary of the method: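 Steps: plate 2500 lymphoblastoid cells per well; incubate 5 hr at 37 C; add compound across a concentration series and incubate 24 hr at 37 C; add CellTiter-Glo and read luminescence after 30 min at room temperature; fit Hill curves for AC50.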

[2] = Cell Viability - LYMP2-019 (AID 973); settings: LYMP2-019 lymphoblastoid cell line viability;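 further: cells exposed to compound for 24 h at 37 °C; nearly all actives have a fitted effect of over 55% in size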
Summary of the method: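 Cells plated at 2500/well and allowed 5 hr at 37 C before compound addition. After 24 hr incubation, CellTiter-Glo reagent was added, plates sat 30 min at room temperature, and luminescence was recorded.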

[3] = Cell Viability - LYMP2-021 (AID 974); settings: LYMP2-021 lymphoblastoid cells viability;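 further: compound exposure lasts 24 hours at 37 °C; nearly all actives have a fitted effect of over 55% in size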
Summary of the method: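 Concentration-response cytotoxicity in a human lymphoblastoid line: 24 hr treatment at 37 C in complete culture medium, tetraoctylammonium bromide as positive control, luminescent ATP quantitation as viability measure.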

[4] = Cell Viability - LYMP2-023 (AID 975); settings: LYMP2-023 lymphoblastoid cell viability;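 further: cells exposed to compound for 24 hours at 37 °C; nearly all actives have a fitted effect of over 55% in size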
Summary of the method: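 Concentration-dependent drop in intracellular ATP measures acute cytotoxicity in a human lymphoblastoid line treated for 24 hours in complete culture medium. AC50 values are taken from Hill-equation fits of qHTS data.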

[5] = Cell Viability - LYMP2-025 (AID 976); settings: LYMP2-025 lymphoblastoid cell viability;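 further: cells exposed to compound for 24 h at 37 °C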
Summary of the method: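 In qHTS format, LYMP2-025 lymphoblastoid cells in complete culture medium received compound for 24 hr; ATP-based CellTiter-Glo signal gave viability, with AC50 derived by Hill equation.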

[6] = Cell Viability - LYMP2-002 (AID 977); settings: LYMP2-002 lymphoblastoid cell viability, qHTS;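 further: compound exposure lasted 24 h at 37 °C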
Summary of the method: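 Cytotoxicity is scored as concentration-dependent loss of cellular ATP in a human lymphoblastoid line after 24 hr compound treatment at 37 C. AC50 is obtained by modelling concentration-response data with the Hill equation.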

[7] = Cell Viability - LYMP2-006 (AID 978); settings: LYMP2-006 lymphoblastoid cell viability, qHTS;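 further: cells exposed to compound for 24 hours; nearly all actives have a fitted effect of over 60% in size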
Summary of the method: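 In this cytotoxicity screen, the human lymphoblastoid line grew in complete medium with test compounds for 24 hr at 37 C. Cellular ATP served as the viability signal.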

[8] = Cell Viability - LYMP2-007 (AID 979); settings: LYMP2-007 lymphoblastoid cell viability;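 further: cells exposed to compound for 24 h before reading; nearly all actives have a fitted effect of over 60% in size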
Summary of the method: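 Acute toxicity is scored as a concentration-dependent fall in intracellular ATP in human lymphoblastoid cells treated 24 hr at 37 C, measured by luciferase luminescence; Hill-equation modelling yields AC50.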

[9] = Cell Viability - LYMP2-008 (AID 980); settings: LYMP2-008 lymphoblastoid cell viability, qHTS; further: nearly all actives have a fitted effect of over 60% in size
Summary of the method: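 Acute cytotoxicity is scored as concentration-dependent loss of cellular ATP in a human lymphoblastoid line after 24 hr treatment at 37 C. ATP is quantified by luciferase luminescence.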

[10] = Cell Viability - LYMP2-010 (AID 981); settings: LYMP2-010 lymphoblastoid cell viability, qHTS
Summary of the method: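 Acute toxicity is scored as a concentration-dependent loss of cellular ATP in human lymphoblastoid cells after 24 hr compound exposure in complete medium. Tetraoctylammonium bromide is the positive control.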

[11] = Cell Viability - LYMP2-012 (AID 982); settings: LYMP2-012 lymphoblastoid cell viability qHTS
[12] = Cell Viability - LYMP2-014 (AID 983); settings: LYMP2-014 lymphoblastoid cells, viability qHTS;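 further: cells exposed to compound for 24 h at 37 °C; nearly all actives have a fitted effect of over 50% in size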
Summary of the method: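 Decrease in intracellular ATP after 24 hr treatment at 37 C, measured by luciferase luminescence, indicated cytotoxicity. Concentration-response data were fitted with the standard Hill equation to give AC50.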

[13] = Cell Viability - LYMP2-016 (AID 984); settings: LYMP2-016 lymphoblastoid cell viability, qHTS
Summary of the method: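 Concentration-dependent ATP depletion measured in LYMP2-016 lymphoblastoid cells, 24 h, 37 C; luciferase-based luminescent detection; Hill-equation AC50.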

[14] = Cell Viability - LYMP2-018 (AID 985); settings: LYMP2-018 lymphoblastoid cells, viability (qHTS);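 further: compound exposure lasted 24 hr at 37 °C; nearly all actives have a fitted effect of over 50% in size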
Summary of the method: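 Acute cytotoxicity is scored as a concentration-dependent drop in intracellular ATP after 24 hr exposure of the lymphoblastoid line in complete culture medium, measured by luciferase luminescence. Potency is expressed as AC50 from Hill modelling.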

[15] = Cell Viability - LYMP2-020 (AID 986)
Summary of the method: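 Acute cytotoxicity in a human lymphoblastoid line is scored as a concentration-dependent fall in cellular ATP after 24 hr at 37 C in complete medium. The positive control is tetraoctylammonium bromide, and potency is given as Hill-fit AC50.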

[16] = Cell Viability - LYMP2-022 (AID 987); settings: LYMP2-022 lymphoblastoid cell viability; further: nearly all actives have a fitted effect of over 55% in size
Summary of the method: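 Acute toxicity in a human lymphoblastoid line is scored as decreased intracellular ATP after 24 hr compound treatment at 37 C. ATP is measured by CellTiter-Glo luminescence; curves are fitted with the Hill equation to give AC50.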

[17] = Cell Viability - LYMP2-024 (AID 988); settings: LYMP2-024 lymphoblastoid cell viability; further: nearly all actives have a fitted effect of over 60% in size
Summary of the method: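 Acute toxicity is measured as concentration-dependent loss of intracellular ATP in a human lymphoblastoid line treated 24 hours at 37 C. Luciferase luminescence quantifies ATP; AC50 values come from standard Hill-equation modelling.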

[18] = Cell Viability - LYMP2-026 (AID 989); settings: LYMP2-026 lymphoblastoid cell viability, qHTS;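 further: cells exposed to compound for 24 h at 37 °C; nearly all actives have a fitted effect of over 50% in size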
Summary of the method: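 Concentration-dependent loss of intracellular ATP in human lymphoblastoid cells after 24 hr at 37 C, quantified by luciferase luminescence. AC50 derived from standard Hill equation.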

[19] = Cell Viability - LYMP1-002 - Assay at 24 hr (AID 993); settings: LYMP1-002 lymphoblastoid cells viability
Summary of the method: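 qHTS, LYMP1-002 lymphoblastoid, 24 h cpd, 37 C, CellTiter-Glo ATP luminescence; AC50 via Hill eq.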

[20] = Cell Viability - LYMP1-002 - Assay at 40 hr (AID 994); settings: LYMP1-002 lymphoblastoid cell viability; further: nearly all actives have a fitted effect of over 60% in size
Summary of the method: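 Viability in the human lymphoblastoid line was measured as intracellular ATP via CellTiter-Glo after 40 hr compound exposure. Tetraoctylammonium bromide served as positive control.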

Measured: Potency
Potency means the concentration at half of the fitted maximal effect.

O=C1c2c(O)ccc([N+](=O)[O-])c2C(=O)c2c([N+](=O)[O-])ccc(O)c21
active: [1] 31.6 µM | [2] 39.8 µM | [3] 39.8 µM | [4] 39.8 µM | [5] 39.8 µM | [6] 39.8 µM | [7] 31.6 µM | [8] 39.8 µM | [9] 31.6 µM | [10] 31.6 µM | [11] 39.8 µM | [12] 39.8 µM | [13] 31.6 µM | [14] 39.8 µM | [15] 39.8 µM | [16] 39.8 µM | [17] 39.8 µM | [18] 39.8 µM | [19] 39.8 µM | [20] 39.8 µM
